Data published in PubChem BioAssay (NCI).
The panel holds about 83,000 compounds, 20% with a hit somewhere; the sample as a whole holds those more often.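 48-hour exposure, single concentration, 96-well plates; percent growth endpoint where 0 means no net growth. Active: below 10.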 Unmarked numbers belong to inactive results. Calls of active or inactive are those of the source.

Legend:
Experiment in all cases: NCI-60 one-dose screen, 48 h (100 = growth as untreated, 0 = no growth, -100 = all killed)
Settings in all cases: 10 µM unless noted
[1] = test system: NCI-H23 lung
[2] = test system: NCI-H226 lung
[3] = test system: NCI-H322M lung
[4] = test system: HOP-62 NSCLC
[5] = test system: NCI-H460 lung
[6] = test system: HOP-92 NSCLC
[7] = test system: NCI-H522 lung
[8] = test system: A549/ATCC NSCLC
[9] = test system: 786-0 renal
[10] = test system: COLO 205 colon

SMILES | growth [1] | growth [2] | growth [3] | growth [4] | growth [5] | growth [6] | growth [7] | growth [8] | growth [9] | growth [10]
COC(=O)c1cc2c(=O)[nH]cc3c2c(n1)CCC3 | 106% | 112% | 108% | 97.4% | 101% | 76.8% | 102% | 101% | 101% | 106%
CCOC(=O)c1sc2nc(-c3cc(OC)c(OC)c(OC)c3)nc(N3CCOCC3)c2c1C | 27.6% | 44.7% | 48.2% | 77.1% | 17.5% | -15% (active) | 12.1% | 28.9% | 51.8% | 26.5%
C#C[C@]1(O)CC[C@H]2[C@@H]3CC=C4c5nc(Nc6ccc(OC)cc6OC)sc5CC[C@]4(C)[C@H]3CC[C@@]21C | 34.6% | 24.2% | 37% | -11.5% (active) | 12.4% | 10.4% | 23% | 9.68% (active) | -54.7% (active) | -43.2% (active)
FC(F)(F)c1ccc2c(c1)Sc1ccccc1N2 | 96.4% | 94% | 103% | 97% | 104% | 79.9% | 84.9% | 95.4% | 89.6% | 110%
C=C(C)[C@@H]1CC[C@]2(C)[C@H](C(=O)C=C3[C@@H]4C[C@](C)(C(=O)N5CCN(C)CC5)CC[C@]4(C)CC[C@]32C)[C@@]1(C)CCC#N | -73.6% [100 µM] (active) | -68.4% [100 µM] (active) | -98.6% [100 µM] (active) | -84.5% [100 µM] (active) | -89.9% [100 µM] (active) | -45.6% [100 µM] (active) | -68.9% [100 µM] (active) | -67.3% [100 µM] (active) | -85.5% [100 µM] (active) | -69.4% [100 µM] (active)
Nc1nc(Cl)c2ncn(Cc3cc4c(cc3I)OCO4)c2n1 | 75.2% | 85.8% | 65.4% | 36.1% | 18% | 82.4% | 14.7% | 45.6% | 44.4% | 21.1%
CC1(C)CC[C@]2(C(=O)O)CC[C@]3(C)C(=CC[C@@H]4[C@@]5(C)C/C(=C/c6ccco6)C(=O)C(C)(C)[C@@H]5CC[C@]43C)[C@@H]2C1 | -25.6% [100 µM] (active) | -42.4% [100 µM] (active) | -48.8% [100 µM] (active) | -85.3% [100 µM] (active) | -55.9% [100 µM] (active) | -82.1% [100 µM] (active) | -39.3% [100 µM] (active) | -4.53% [100 µM] (active) | -19.5% [100 µM] (active) | -80.7% [100 µM] (active)
CCN(CCNc1ccc(C)c2sc3cc(Cl)ccc3c(=O)c12)CC(C)O (stereo not given) | 92.9% | 134% | 95.9% | 76% | 3.16% (active) | 29.8% | 28.3% | 34.7% | 41.9% | -34% (active)
CC(=O)CC(=O)SC1=NCCS1 | 108% | 112% | 113% | 123% | 106% | 101% | 95.8% | 87.6% | 109% | 109%
CCOC(=O)CC(c1ccccc1)C(C#N)c1ccccc1 (stereo not given) | 102% | 95.4% | 108% | 96.2% | 105% | 90.9% | 95.9% | 99.3% | 98.7% | 100%
C=C(C)[C@@H]1CC[C@]2(C(N)=O)CC[C@]3(C)[C@H](CC[C@@H]4[C@@]5(C)CC[C@H](O)C(C)(C)[C@@H]5CC[C@]43C)[C@@H]12 | -27.1% [100 µM] (active) | -50.5% [100 µM] (active) | -58.9% [100 µM] (active) | -72.2% [100 µM] (active) | -37.5% [100 µM] (active) | -62.8% [100 µM] (active) | -53.8% [100 µM] (active) | -69.3% [100 µM] (active) | -72.2% [100 µM] (active) | -66.2% [100 µM] (active)
COc1ccc(-c2cc(-c3ccc(OC)c(OC)c3)nc(SCCCCCC(=O)NO)n2)cc1 | 68.7% | 95.2% | 70.6% | 60.3% | 62.3% | 27.6% | 6.61% (active) | 85.7% | 94.1% | 36.8%
N#Cc1c(Cl)nc(SCC2CO2)nc1-c1ccccc1 (stereo not given) | 101% | 114% | 105% | 92.8% | 101% | 89.8% | 101% | 124% | 99.5% | 131%
CCOc1ccccc1/C=N\Nc1ccc(S(=O)(=O)c2ccc(N/N=C/c3ccccc3OCC)cc2)cc1 | 95.7% | 79.5% | 92.1% | 93% | 98.6% | 88.9% | 95.2% | 96.7% | 103% | 114%
O=C(Nc1ccc(Cl)c(C(F)(F)F)c1)Nc1ccc(-c2cccnc2)cc1N1CCC(CO)CC1 | 38.4% | 53.4% | 54.8% | 47.5% | 18.5% | 34.5% | 20.2% | 22.2% | 15.6% | -26.6% (active)
Cc1ccc(S(=O)(=O)Nc2ccccc2)cc1N | 90.8% | 95.6% | 97% | 86.2% | 99.5% | 75.2% | 23.5% | 81.3% | 99.8% | 119%
CCC(C)[C@H](NC(=O)NC(=O)NC(=O)CI)C(=O)OC (stereo not given in full) | 82.3% | 86.7% | 106% | 87.9% | 95.6% | -34.4% (active) | -86.5% (active) | 91.9% | -50.3% (active) | 10.8%
C=C(C)C1CCC2(C(=O)O)CCC3(C)C(CCC4C5(C)CCC(OC(=O)NCc6ccccc6)C(C)(C)C5CCC43C)C12 (stereo not given) | 32.3% | 44.8% | 59.3% | 48.4% | 29.4% | -4.47% (active) | -6.51% (active) | 26.7% | 44.8% | 13.7%
C[C@H]1[C@H](C)CC[C@]2(COC(=O)CCC(=O)O)CC[C@]3(C)C(=CC[C@@H]4[C@@]5(C)CCCNC(C)(C)[C@@H]5CC[C@]43C)[C@H]12 | 62.8% [100 µM] | 76.3% [100 µM] | 86.8% [100 µM] | 49.1% [100 µM] | 66.8% [100 µM] | -7.31% [100 µM] (active) | 53.5% [100 µM] | 70.9% [100 µM] | 55.6% [100 µM] | 69.1% [100 µM]
COCc1nc2ccccc2[nH]1 | 103% | 100% | 100% | 105% | 106% | 100% | 96.3% | 100% | 99.4% | 109%
c1ccc(-c2n[nH]c(-c3ccccn3)n2)nc1 | 102% | 118% | 121% | 104% | 106% | 94% | 96.8% | 105% | 97% | 143%
COc1cc2c(c(OC)c1OC)-c1ccc(NNC(N)=S)c(=O)cc1[C@@H](NC(C)=O)CC2 | 5.07% (active) | 27.9% | 64.9% | 32.7% | -3.14% (active) | -6.59% (active) | -63.3% (active) | 15.7% | 21.9% | -95.6% (active)
CC1=C/C(=C(\c2cc(C)c(O)c(C(=O)O)c2)c2c(Cl)cccc2Cl)C=C(C(=O)O)C1=O | 98.8% | 96.7% | 97.7% | 97% | 104% | 92.9% | 97.8% | 100% | 102% | 110%
CCOC(=O)C(c1ccccc1)N1C(=O)c2ccccc2C1=O (stereo not given) | 87.2% | 106% | 96.2% | 95.8% | 100% | 82% | 96.8% | 97.6% | 102% | 98.5%
C[C@@H]1C[C@H]2C(=O)O[C@@H](C)[C@H](NC(=O)[C@H](Cc3cc(F)cc(F)c3)NC(=O)Nc3ccc(Cl)cc3F)C(=O)N3C[C@H](O)C[C@H]3C(=O)N3CCN(C)C[C@H]3C(=O)N[C@@H](C)C(=O)N2C1 | 36.2% | 52.6% | 72.8% | 47.8% | 36% | 37.8% | 26.7% | 53.6% | 74.1% | 12%
